Holding throughout (experiment): DAPPL (digital affinity profiling via proximity ligation, sequencing); 10 mM Tris-HCl pH 7.5, 50 mM NaCl, 1 mM DTT, 4% glycerol, room temperature, 30 min; GST-TFs on glutathione beads, 16-mer random dsDNA library, 0.1% formaldehyde crosslink after washing; high values mean tight binding
The target in assay [1] is T1, FEV (Homo sapiens, UniProt Q99581 1-238).
T1 sequence: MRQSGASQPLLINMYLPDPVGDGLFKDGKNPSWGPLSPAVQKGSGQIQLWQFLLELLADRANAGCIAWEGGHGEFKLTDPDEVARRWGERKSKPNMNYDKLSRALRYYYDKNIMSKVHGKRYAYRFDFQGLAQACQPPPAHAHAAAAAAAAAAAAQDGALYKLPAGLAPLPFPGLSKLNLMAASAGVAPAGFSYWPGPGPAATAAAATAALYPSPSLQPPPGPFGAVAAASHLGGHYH
Particulars: protein: recombinant; tags: N-terminal GST; dsDNA, one strand shown. In outline:
(§1)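 In yeast, human transcription factors were expressed with a GST fusion, then pulled down on glutathione beads and given DNA barcodes. Pooled with a tag-only sample, they were exposed to 200 nmole of a 16-mer random double-stranded DNA library (Tris/NaCl/DTT/glycerol buffer, room temperature, 30 min), washed, crosslinked with 0.1% formaldehyde, proximity-ligated using BsaI/T4 ligase for 1 h at 37 °C, PCR-amplified and read on an Illumina NextSeq500. Each hexamer's frequency of reads for a factor, divided by the matching frequency for the tag-only sample, gives the binding signal.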

The target of assay [2] is ETV5 (Homo sapiens, UniProt P41161 1-510). The note with it: protein: recombinant; tags: N-terminal GST; dsDNA, one strand shown. The essentials: as §1
Assay [3] deals with HSF1 (Homo sapiens, UniProt Q00613 1-529). Particulars: protein: recombinant; tags: N-terminal GST; chain copies: 3; dsDNA, one strand shown. The essentials:
as §1

Assay [4] addresses T2, SPIC (Homo sapiens, UniProt Q8N5J4 1-248).
T2 sequence: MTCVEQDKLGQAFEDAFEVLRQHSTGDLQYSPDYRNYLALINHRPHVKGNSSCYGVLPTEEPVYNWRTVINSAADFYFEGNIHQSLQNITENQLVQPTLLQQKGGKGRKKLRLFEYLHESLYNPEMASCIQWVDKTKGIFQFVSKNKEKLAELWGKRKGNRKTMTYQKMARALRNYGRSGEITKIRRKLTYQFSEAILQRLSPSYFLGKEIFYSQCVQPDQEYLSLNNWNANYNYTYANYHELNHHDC
Particulars: protein: recombinant; tags: N-terminal GST; dsDNA, one strand shown. The essentials:
as §1

In assay [5] the target is ELF4 (Homo sapiens, UniProt Q99607 1-663). The note with it: protein: recombinant; tags: N-terminal GST; dsDNA, one strand shown. The essentials:
as §1

Assay [6] concerns the target T3, ELK4 (Homo sapiens, UniProt P28324-2 1-405).
T3 sequence: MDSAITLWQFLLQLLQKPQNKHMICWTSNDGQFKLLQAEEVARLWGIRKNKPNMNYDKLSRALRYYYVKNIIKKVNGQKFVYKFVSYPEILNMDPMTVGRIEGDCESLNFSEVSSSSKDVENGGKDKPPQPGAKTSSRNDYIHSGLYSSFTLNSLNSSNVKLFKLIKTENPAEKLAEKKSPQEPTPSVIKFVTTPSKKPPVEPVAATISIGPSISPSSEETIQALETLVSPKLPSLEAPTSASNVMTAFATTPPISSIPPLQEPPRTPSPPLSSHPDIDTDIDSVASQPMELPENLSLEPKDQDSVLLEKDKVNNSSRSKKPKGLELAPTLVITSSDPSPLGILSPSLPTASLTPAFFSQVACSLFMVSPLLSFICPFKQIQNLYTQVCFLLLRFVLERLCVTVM
The note with it: protein: recombinant; tags: N-terminal GST; dsDNA, one strand shown. In outline: as §1

Assay [7] addresses T4, ETV2 (Homo sapiens, UniProt O00321 1-342).
T4 sequence: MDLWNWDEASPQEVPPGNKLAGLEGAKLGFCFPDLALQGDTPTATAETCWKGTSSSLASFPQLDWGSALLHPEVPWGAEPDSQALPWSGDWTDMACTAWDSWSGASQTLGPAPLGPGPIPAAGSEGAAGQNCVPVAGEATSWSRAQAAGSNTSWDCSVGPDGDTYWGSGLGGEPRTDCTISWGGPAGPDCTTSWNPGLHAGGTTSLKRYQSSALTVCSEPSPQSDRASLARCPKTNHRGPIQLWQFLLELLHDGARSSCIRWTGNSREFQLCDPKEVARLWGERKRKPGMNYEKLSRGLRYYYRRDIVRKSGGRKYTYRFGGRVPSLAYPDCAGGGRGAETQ
Particulars: protein: recombinant; tags: N-terminal GST; dsDNA, one strand shown. In outline: as §1

Assay [8] concerns the target T5, ELF3 (Homo sapiens, UniProt P78545 1-371).
T5 sequence: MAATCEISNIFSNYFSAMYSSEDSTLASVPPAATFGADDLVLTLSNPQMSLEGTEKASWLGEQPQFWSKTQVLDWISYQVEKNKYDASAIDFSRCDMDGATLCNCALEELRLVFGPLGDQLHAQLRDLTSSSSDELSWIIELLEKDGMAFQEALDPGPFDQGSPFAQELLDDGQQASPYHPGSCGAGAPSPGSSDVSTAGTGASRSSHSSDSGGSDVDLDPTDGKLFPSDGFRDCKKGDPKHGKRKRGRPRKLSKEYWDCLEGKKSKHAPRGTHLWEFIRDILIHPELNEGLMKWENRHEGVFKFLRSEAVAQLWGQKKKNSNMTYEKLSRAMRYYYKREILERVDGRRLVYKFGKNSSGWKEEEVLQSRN
The note with it: protein: recombinant; tags: N-terminal GST; dsDNA, one strand shown. In outline:
as §1

For assay [9], the target named is CRX (Homo sapiens, UniProt O43186 1-299). Particulars: protein: recombinant; tags: N-terminal GST; dsDNA, one strand shown. The essentials:
as §1

In assay [10] the target is ETV1 (Homo sapiens, UniProt P50549 1-477). Particulars: protein: recombinant; tags: N-terminal GST; dsDNA, one strand shown. The essentials:
as §1

Assay [11] concerns the target T6, ERF (Homo sapiens, UniProt P50548 1-548).
T6 sequence: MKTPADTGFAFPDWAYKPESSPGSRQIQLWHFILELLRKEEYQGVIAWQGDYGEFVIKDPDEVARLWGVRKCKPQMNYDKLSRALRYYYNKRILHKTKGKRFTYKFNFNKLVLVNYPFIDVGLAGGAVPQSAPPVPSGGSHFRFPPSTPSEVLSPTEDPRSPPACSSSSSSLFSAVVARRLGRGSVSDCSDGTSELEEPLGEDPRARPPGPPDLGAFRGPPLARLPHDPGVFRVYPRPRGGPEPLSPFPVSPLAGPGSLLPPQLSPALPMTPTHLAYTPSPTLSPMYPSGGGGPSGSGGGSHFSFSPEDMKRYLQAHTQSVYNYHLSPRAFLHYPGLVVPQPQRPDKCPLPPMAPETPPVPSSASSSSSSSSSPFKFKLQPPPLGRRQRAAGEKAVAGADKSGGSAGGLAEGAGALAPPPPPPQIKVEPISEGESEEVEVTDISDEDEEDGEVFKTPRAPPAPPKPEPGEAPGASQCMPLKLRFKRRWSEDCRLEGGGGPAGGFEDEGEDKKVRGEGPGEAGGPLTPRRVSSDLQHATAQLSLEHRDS
The note with it: protein: recombinant; tags: N-terminal GST; dsDNA, one strand shown. The essentials: as §1

Assay [12] has as its target T7, ETV3L (Homo sapiens, UniProt Q6ZN32 1-361).
T7 sequence: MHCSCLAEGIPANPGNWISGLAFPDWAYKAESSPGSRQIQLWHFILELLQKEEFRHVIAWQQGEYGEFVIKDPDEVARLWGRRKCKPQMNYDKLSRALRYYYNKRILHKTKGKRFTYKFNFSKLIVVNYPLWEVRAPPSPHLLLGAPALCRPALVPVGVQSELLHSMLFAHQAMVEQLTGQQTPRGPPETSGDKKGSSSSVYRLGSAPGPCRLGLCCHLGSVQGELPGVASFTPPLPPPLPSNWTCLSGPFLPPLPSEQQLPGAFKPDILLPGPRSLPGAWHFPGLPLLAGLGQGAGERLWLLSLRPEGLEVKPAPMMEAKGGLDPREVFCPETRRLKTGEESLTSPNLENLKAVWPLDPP
The note with it: protein: recombinant; tags: N-terminal GST; dsDNA, one strand shown. In outline: as §1

The target in assay [13] is T8, ETS2 (Homo sapiens, UniProt P15036 1-469).
T8 sequence: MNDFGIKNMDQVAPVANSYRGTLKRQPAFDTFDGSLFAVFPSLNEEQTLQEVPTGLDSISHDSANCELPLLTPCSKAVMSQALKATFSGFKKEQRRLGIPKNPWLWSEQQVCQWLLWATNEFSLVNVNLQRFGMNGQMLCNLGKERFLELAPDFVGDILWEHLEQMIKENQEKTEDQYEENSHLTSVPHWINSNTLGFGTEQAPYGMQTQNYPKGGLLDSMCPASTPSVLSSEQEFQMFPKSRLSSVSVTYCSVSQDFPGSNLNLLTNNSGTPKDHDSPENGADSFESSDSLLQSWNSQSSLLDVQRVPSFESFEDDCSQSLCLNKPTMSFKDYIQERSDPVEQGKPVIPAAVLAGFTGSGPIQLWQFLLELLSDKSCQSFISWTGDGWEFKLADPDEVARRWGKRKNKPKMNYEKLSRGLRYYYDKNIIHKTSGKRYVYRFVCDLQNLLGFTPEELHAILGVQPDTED
The note with it: protein: recombinant; tags: N-terminal GST; dsDNA, one strand shown. In outline:
as §1

The target of assay [14] is T9, SPDEF (Homo sapiens, UniProt O95238 1-335).
T9 sequence: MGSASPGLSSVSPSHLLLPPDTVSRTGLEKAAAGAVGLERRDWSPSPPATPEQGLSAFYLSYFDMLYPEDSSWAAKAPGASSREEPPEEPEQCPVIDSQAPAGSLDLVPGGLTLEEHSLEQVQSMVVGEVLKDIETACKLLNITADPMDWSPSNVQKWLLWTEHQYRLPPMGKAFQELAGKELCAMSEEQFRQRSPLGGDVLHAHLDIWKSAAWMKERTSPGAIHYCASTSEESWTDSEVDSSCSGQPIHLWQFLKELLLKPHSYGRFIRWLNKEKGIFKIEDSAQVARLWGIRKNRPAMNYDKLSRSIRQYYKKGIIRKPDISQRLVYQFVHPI
Particulars: protein: recombinant; tags: N-terminal GST; dsDNA, one strand shown. The essentials:
as §1

The target in assay [15] is T10, ETV7 (Homo sapiens, UniProt Q9Y603 1-341).
T10 sequence: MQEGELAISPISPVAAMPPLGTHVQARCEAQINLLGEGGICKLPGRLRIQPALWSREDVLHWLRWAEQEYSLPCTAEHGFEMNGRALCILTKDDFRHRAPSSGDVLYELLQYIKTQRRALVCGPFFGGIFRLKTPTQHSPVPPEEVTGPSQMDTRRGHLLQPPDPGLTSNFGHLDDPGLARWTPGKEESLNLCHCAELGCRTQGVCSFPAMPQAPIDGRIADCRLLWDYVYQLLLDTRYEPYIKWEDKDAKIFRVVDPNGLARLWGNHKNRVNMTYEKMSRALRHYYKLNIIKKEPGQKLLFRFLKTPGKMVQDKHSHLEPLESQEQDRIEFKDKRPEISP
The note with it: protein: recombinant; tags: N-terminal GST; dsDNA, one strand shown. In outline:
as §1

The target in assay [16] is T11, ELF5 (Homo sapiens, UniProt Q9UKW6-2 1-255).
T11 sequence: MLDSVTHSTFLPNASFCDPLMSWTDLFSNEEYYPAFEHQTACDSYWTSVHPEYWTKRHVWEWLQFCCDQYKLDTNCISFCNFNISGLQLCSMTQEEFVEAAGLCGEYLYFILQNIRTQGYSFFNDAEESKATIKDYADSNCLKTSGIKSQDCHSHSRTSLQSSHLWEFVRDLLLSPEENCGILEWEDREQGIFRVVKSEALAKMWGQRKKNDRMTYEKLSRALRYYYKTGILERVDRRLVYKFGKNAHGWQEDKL
The note with it: protein: recombinant; tags: N-terminal GST; dsDNA, one strand shown. In outline: as §1

Assay [17] addresses T12, ETV3 (Homo sapiens, UniProt P41162-2 1-143).
T12 sequence: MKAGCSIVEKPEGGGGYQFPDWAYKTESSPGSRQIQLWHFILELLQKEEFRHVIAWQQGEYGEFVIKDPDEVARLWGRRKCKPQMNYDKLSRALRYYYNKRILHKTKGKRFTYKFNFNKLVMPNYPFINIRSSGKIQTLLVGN
The note with it: protein: recombinant; tags: N-terminal GST; dsDNA, one strand shown. In outline:
as §1

For assay [18], the target named is ETV6 (Homo sapiens, UniProt P41212 1-452). The note with it: protein: recombinant; tags: N-terminal GST; dsDNA, one strand shown. The essentials: as §1
Chain of ETV6 (P41212 whole entry): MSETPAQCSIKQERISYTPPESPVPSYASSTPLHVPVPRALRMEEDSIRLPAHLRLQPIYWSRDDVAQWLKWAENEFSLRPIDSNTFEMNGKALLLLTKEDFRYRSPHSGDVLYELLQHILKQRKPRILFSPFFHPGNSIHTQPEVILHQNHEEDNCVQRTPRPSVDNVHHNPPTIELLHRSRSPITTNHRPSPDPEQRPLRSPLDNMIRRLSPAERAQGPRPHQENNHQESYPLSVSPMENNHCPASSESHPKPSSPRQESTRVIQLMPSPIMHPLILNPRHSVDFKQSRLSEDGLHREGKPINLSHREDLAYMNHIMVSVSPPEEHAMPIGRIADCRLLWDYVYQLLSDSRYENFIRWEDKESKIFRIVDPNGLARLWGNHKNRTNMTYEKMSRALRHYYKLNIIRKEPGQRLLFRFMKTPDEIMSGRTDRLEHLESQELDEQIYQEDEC

Chain of CRX (O43186 whole entry): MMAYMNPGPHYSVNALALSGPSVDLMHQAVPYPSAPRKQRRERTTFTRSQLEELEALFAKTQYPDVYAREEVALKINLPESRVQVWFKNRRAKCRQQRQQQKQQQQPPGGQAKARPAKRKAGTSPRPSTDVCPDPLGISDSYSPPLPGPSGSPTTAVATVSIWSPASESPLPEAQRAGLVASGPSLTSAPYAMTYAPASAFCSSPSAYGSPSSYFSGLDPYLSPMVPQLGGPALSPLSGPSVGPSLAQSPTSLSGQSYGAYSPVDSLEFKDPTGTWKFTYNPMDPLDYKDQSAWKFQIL
Chain of ETV5 (P41161 whole entry): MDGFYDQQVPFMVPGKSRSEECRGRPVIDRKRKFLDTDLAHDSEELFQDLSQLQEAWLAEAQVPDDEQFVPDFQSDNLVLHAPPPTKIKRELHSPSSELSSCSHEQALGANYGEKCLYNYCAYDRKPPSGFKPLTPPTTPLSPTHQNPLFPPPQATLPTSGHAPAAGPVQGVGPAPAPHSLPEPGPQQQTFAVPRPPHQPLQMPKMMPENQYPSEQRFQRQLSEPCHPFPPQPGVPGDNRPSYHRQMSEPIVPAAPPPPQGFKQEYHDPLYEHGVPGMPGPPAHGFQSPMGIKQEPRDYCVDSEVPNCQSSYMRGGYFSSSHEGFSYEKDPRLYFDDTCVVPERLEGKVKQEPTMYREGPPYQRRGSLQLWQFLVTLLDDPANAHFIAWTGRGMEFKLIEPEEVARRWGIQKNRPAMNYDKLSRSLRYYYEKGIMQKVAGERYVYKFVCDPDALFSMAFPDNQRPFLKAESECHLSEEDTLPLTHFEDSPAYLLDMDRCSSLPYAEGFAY
Chain of ELF4 (Q99607 whole entry): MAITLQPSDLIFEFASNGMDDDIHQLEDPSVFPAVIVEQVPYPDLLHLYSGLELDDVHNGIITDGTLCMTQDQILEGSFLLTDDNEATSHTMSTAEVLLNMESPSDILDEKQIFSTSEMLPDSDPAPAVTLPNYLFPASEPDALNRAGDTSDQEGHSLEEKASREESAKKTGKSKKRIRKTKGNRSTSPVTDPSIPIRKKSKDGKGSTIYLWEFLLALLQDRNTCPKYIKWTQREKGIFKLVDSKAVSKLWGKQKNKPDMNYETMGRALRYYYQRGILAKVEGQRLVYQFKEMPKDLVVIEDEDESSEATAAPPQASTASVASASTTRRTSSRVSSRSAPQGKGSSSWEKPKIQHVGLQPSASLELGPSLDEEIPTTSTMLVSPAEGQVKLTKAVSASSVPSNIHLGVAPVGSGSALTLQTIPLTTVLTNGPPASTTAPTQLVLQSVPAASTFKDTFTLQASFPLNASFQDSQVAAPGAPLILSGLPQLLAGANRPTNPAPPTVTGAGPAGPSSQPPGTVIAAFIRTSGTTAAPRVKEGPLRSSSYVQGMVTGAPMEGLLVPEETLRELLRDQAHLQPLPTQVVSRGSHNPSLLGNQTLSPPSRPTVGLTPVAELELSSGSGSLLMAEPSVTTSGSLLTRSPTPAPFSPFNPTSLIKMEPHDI
Chain of HSF1 (Q00613 whole entry): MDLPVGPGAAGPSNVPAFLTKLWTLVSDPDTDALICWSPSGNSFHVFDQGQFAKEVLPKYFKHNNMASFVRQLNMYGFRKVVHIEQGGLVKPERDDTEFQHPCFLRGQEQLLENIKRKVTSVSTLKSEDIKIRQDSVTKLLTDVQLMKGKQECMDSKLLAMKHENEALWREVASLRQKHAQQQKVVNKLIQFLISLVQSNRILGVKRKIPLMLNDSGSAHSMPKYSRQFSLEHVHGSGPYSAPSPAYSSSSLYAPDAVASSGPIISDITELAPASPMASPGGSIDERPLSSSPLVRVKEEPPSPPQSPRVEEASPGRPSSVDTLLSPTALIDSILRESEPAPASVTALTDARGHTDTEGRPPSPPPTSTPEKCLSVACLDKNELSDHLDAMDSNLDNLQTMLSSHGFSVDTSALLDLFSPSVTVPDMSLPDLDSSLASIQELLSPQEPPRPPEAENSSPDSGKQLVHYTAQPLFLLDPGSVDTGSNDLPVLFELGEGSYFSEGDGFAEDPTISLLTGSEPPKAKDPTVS
Chain of ETV1 (P50549 whole entry): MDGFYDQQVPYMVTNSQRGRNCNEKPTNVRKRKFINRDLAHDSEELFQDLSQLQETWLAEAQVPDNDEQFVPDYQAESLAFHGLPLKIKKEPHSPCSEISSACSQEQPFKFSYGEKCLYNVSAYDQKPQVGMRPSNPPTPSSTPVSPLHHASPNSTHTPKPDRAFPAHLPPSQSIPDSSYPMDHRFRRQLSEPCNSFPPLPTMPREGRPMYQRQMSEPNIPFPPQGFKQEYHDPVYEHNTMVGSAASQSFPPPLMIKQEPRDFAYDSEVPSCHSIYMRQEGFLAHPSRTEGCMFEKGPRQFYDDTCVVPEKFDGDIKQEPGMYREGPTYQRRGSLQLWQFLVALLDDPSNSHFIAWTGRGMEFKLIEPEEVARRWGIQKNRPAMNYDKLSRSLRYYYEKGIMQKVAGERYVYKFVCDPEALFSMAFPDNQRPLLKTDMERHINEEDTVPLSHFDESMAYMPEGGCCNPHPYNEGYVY

In the case of GGTCTC, the binding signal in assay [1] is 2.46 fold enrichment (6-mer frequency, TF over GST control); in assay [2], 2.46 fold enrichment (6-mer frequency, TF over GST control); in assay [3], 1.44 fold enrichment (6-mer frequency, TF over GST control); in [4], 2.4 fold enrichment (6-mer frequency, TF over GST control); in assay [5], 2.51 fold enrichment (6-mer frequency, TF over GST control); in assay [6], 2.64 fold enrichment (6-mer frequency, TF over GST control). Besides, the binding signal in assay [7] is 2.18 fold enrichment (6-mer frequency, TF over GST control); in assay [8], 2.29 fold enrichment (6-mer frequency, TF over GST control); in assay [9], 1.48 fold enrichment (6-mer frequency, TF over GST control); in assay [10], 2.58 fold enrichment (6-mer frequency, TF over GST control); in [11], 2.29 fold enrichment (6-mer frequency, TF over GST control); in [12], 2.36 fold enrichment (6-mer frequency, TF over GST control). Further, the binding signal is 2.55 fold enrichment (6-mer frequency, TF over GST control) in assay [13]; 1.93 fold enrichment (6-mer frequency, TF over GST control) in assay [14]; 2.04 fold enrichment (6-mer frequency, TF over GST control) in assay [15]; 2.18 fold enrichment (6-mer frequency, TF over GST control) in assay [16]; 2.64 fold enrichment (6-mer frequency, TF over GST control) in assay [17]; 1.99 fold enrichment (6-mer frequency, TF over GST control) in assay [18].

Values taken from publication PMC7862700, “An all-to-all approach to the identification of sequence-specific readers for epigenetic DNA modifications on cytosine”.
